Measured potencies and affinities stand elsewhere.
Biological target: Protein translocase subunit SecA (Escherichia coli (strain K12)) (UniProt P10408)
Experiment: Assay to Identify E. coli SecA ATPase Inhibitors
Format: functional
Parameters: scale not given: direction of the effect not stated beside the values
Conditions: 30 µM

Protein translocase subunit SecA (Escherichia coli (strain K12)), sequence (P10408 whole entry): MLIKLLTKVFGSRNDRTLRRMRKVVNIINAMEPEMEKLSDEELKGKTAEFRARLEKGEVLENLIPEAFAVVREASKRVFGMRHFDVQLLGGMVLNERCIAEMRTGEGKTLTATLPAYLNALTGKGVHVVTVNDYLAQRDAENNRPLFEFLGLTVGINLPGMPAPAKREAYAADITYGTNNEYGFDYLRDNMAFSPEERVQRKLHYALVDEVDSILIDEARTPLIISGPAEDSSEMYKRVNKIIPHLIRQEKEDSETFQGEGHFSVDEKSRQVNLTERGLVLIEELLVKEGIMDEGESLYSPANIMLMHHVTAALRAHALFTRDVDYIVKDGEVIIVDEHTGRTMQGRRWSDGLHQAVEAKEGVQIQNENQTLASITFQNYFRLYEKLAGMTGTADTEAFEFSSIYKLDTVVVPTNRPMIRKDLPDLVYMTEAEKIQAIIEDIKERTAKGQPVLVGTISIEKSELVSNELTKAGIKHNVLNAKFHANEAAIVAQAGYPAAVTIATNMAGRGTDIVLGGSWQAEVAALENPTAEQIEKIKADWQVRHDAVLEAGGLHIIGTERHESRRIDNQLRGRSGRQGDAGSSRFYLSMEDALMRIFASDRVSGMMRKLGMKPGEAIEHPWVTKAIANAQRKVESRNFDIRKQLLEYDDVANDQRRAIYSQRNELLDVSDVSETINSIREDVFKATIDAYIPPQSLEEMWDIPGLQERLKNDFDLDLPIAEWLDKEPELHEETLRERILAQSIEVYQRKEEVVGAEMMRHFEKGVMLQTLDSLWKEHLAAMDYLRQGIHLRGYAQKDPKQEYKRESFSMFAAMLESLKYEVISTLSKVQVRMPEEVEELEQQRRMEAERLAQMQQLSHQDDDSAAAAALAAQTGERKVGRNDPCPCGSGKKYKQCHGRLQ

| Structure (SMILES) | Percent Effect [%] |
| --- | --- |
| CN(C)C(=O)COC[C@]12COC[C@H]1CN(CC1CCC1)C2 | 1.38 |
| COCCN1CC[C@H](O)[C@@H]1Cc1ccccc1 | -2.09 |
| Cc1cc(O)nc(C2CCCN(Cc3ccncc3)C2)n1 (stereo not given) | -0.276 |
| CN(C)C(=O)c1ccc2c(c1)N(C)C(CC(=O)NCc1ccno1)CO2 (stereo not given) | -0.872 |
| COc1c(CNCc2ccc(C(=O)NC3CC3)cc2)c(C)nn1C | -3.12 |
| CN(C)CC1CN(C(=O)NCc2ccccc2)Cc2nccn2C1 (stereo not given) | -2.59 |
| CC(=O)NCC(=O)N1CCC2(CC1)CN(c1cccnc1)C(=O)CO2 | -1.82 |
| O=C(NCCN1CCOCC1)c1cc(-c2ccc3c(c2)CCO3)n[nH]1 | -4.45 |
| CC(C)c1cc(NC(=O)CN2CCCC2Cn2cccn2)on1 (stereo not given) | -5.87 |
| CCC(=O)Nc1nnc(CCCOc2ccccc2)s1 | -6.68 |
| Cc1cc(C)n(C2CCCN(C(=O)C3=NN(C)C(=O)CC3)C2)n1 (stereo not given) | -0.53 |
| CC1CCc2nc(O)c(C(=O)NCc3cccc(F)c3)cc2C1 (stereo not given) | -3.85 |
| Cc1nc2c(c(NC3CC3)n1)CCN(C(=O)C(C)(C)O)CC2 | -2.61 |
| CCCN1CCC(N(Cc2ncc(C)o2)C(C)=O)C1 (stereo not given) | -6.17 |
| O=C1NCCN1C1CCCN(Cc2coc(-c3ccc(F)cc3)n2)C1 (stereo not given) | -10.2 |
| Cc1noc(C)c1CN(C)CC1CCCN1c1cccnn1 (stereo not given) | -3.03 |
| Cc1noc(C)c1CN1C(=O)[C@H]2CC[C@@H]1CN(Cc1cccnc1N)C2 | 0.397 |
| Cc1cc(C)n(CC2CCCCN2Cc2cscn2)n1 (stereo not given) | -3.65 |
| Cc1cc(CNC(=O)C2CCCCN2C(=O)OC(C)(C)C)no1 (stereo not given) | -4.46 |
| O=C(c1csc(-c2cccs2)n1)N1CCCC1Cn1cccn1 (stereo not given) | -3.61 |

| Structure (SMILES) | Percent Effect [%] |
| --- | --- |
| O=C(CSCC1CC1)N1CCCC(c2nccn2Cc2ccncc2)C1 (stereo not given) | -2.74 |
| CCN1CC(C(=O)N2CCC(Oc3ccccc3Cl)CC2)CC1=O (stereo not given) | -1.39 |
| CNC(=O)CCNC(=O)c1cccc(Cn2nc(C)cc2C)c1 | -1.98 |
| CN(CC(=O)N1CCCC1Cn1cccn1)C1CC1 (stereo not given) | -4.84 |
| O=C(Cn1nc(-c2ccc(F)cc2)oc1=O)Nc1ccccc1 | 0.224 |
| Cc1cnccc1N1CCCN(C(=O)CCCc2cn[nH]c2)CC1 | -2.89 |
| Cc1ncccc1CNCC1CCN(CC(O)c2ccccc2)CC1 (stereo not given) | -5.43 |
| CCc1nc(CN(C)C2CCN(Cc3cnc(C)cn3)C2)no1 (stereo not given) | 0.722 |
| CSc1ccc(NC(=O)Nc2ccc3c(c2)N(S(C)(=O)=O)CC3)cc1 | -1.27 |
| O=C(Cn1ccc2c(Cl)cccc21)N[C@@H](C(=O)O)c1ccccc1 | -1.64 |
| Cc1ccc(C2CSCCN2C(=O)c2ccsc2)o1 (stereo not given) | -7.12 |
| COc1ccc(NC(=O)CNc2ccc(Br)cc2F)cc1 | -3.43 |
| CNS(=O)(=O)c1cccc(CNc2cc(C(F)(F)F)ccn2)c1 | -7.14 |
| CN(C)c1ccc(CCNC(=O)C2CCC(=O)N(C3CCCC3)C2)cc1 (stereo not given) | -4.96 |
| CC(C)c1nn(C)c(N2CCOCC2)c1CN[C@H](C)CO | -5.92 |
| Cc1nccn1CC1CCCN1S(=O)(=O)Cc1ccon1 (stereo not given) | -1.65 |
| COc1cccc(OCCNC(=O)CN2CCN(C)CC2C)c1 (stereo not given) | -4.33 |
| Cc1cc(C)cc(N(C)S(=O)(=O)c2cc(C(=O)O)cs2)c1 | -3.42 |
| CCOc1cccc(C(C)NCc2ccc(OC)c(OC)c2OC)c1 (stereo not given) | -3 |
| CC(NC(=O)CNCCn1cccn1)c1ccc2c(c1)CCCC2 (stereo not given) | -8.2 |
